Test results published in PubChem BioAssay (Tox21).
Values without a mark were called inactive. Inconclusive results are not listed. Entries that show only a call come without a potency. Active and inactive are the calls of the source. Unless noted, calls follow the shape of the dose curve; as a rule, active = well fitted curve in the direction sought with a large enough effect in the repeat runs; inconclusive = weak or mixed curves; inactive = no such curve, though single readings can be large; an effect the other way counts as inactive or inconclusive.

Tests used:
[1] = qHTS assay for small molecule agonists of the p53 signaling pathway (AID 651631; calls by dose curve; also: nearly all actives have a fitted effect of over 15% in size; also: potency is read from the fitted curve at half-maximal effect)
Method in brief: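 HCT-116 cells carrying a beta-lactamase reporter under p53 response elements were dosed with compound for 16 h at 37 °C. LiveBLAzer B/G FRET substrate was then added for 2 h at room temperature, and fluorescence intensity was read to detect pathway agonism.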

[2] = qHTS assay for small molecules that induce genotoxicity in human embryonic kidney cells expressing luciferase-tagged ATAD5 (AID 651632); also: nearly all actives have a fitted effect of over 15% in size
Method in brief: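 Increased luciferase signal from ATAD5-tagged reporter cells indicates DNA-damage-driven ATAD5 induction. HEK293T cells are treated for 16 hr at 37C before detection with Amplite.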

[3] = qHTS assay for small molecule agonists of the p53 signaling pathway - cell viability (AID 651633; calls by dose curve; also: nearly all actives have a fitted effect of over 30% in size; also: potency is read from the fitted curve at half-maximal effect)
Method in brief: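 p53RE-bla cells, seeded at 4,000 per well and rested 5 h at 37 C/5% CO2, received compounds in DMSO for 16 h at 37 C. CellTiter-Glo was then added, and luminescence was read after 30 min at room temperature to gauge cytotoxicity.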

[4] = qHTS assay for small molecules that induce genotoxicity in human embryonic kidney cells expressing luciferase-tagged ATAD5 - cell viability (AID 651634; calls by dose curve; also: nearly all actives have a fitted effect of over 25% in size; also: potency is read from the fitted curve at half-maximal effect)
Method in brief: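 Cytotoxicity counterscreen in HEK293T cells bearing an ATAD5-luciferase reporter: live-cell protease activity measured by CellTiter-Fluor fluorescence after 15.5 hr compound exposure.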

[5] = qHTS assay for small molecule disruptors of the mitochondrial membrane potential - cell viability (AID 720634; calls by dose curve;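 also: human HepG2 liver cancer cells; series mostly up to about 83 µM; nearly all actives have a fitted effect of over 20% in size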)
Method in brief: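 After overnight attachment at 37 C, HepG2 cells received compound or DMSO vehicle for 1 hr. Viability is then taken from ATP-driven luminescence following a 30 min room-temperature CellTiter-Glo step.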

[6] = qHTS assay to test for compound auto fluorescence at 590 nm (red) in HepG2 cells (AID 720674)
Method in brief: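 Intrinsic compound fluorescence in the red window (Ex/Em 540/590 nm) is measured in attached HepG2 cells exposed for 1 hr, DMSO vehicle as baseline, benchmarked to Rose Bengal sodium.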

[7] = qHTS assay to test for compound auto fluorescence at 535 nm (green) in HepG2 cells (AID 720675)
[8] = qHTS assay to test for compound auto fluorescence at 460 nm (blue) in HEK293 cells (AID 720678)
Method in brief: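 Auto fluorescence in the blue band was quantified as triamterene equivalency. HEK293 cells were seeded at 2,000/well, dosed after a 4-5 hr attachment, and kept overnight at 37C before the 405/460 nm reading.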

[9] = qHTS assay to test for compound auto fluorescence at 590 nm (red) in HEK293 cells (AID 720679)
Method in brief: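 Autofluorescence equivalency to Rose Bengal sodium, 540/590nm, in HEK293 cells exposed overnight to 23 nL compound per well.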

[10] = qHTS assay to test for compound auto fluorescence at 535 nm (green) in HEK293 cells (AID 720680)
[11] = qHTS assay to test for compound auto fluorescence at 460 nm (blue) in HEK293 cell free culture (AID 720681)
Method in brief: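 Test compounds were pinned into cell-free culture medium (DMEM with 10% FBS) and fluorescence was read directly at Ex/Em 405/460 nm. Signals were expressed as fluorescence equivalents of triamterene, with DMSO vehicle as control.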

[12] = qHTS assay to test for compound auto fluorescence at 590 nm (red) in HEK293 cell free culture (AID 720683)
Method in brief: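 Tox21 10K library compounds were pinned into cell-free DMEM with 10% FBS and fluorescence was read at excitation 540 nm. Activity is expressed as Rose Bengal sodium equivalency.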

[13] = qHTS assay to test for compound auto fluorescence at 590 nm (red) in HepG2 cell free culture (AID 720684)
Method in brief: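 Measured in medium alone (MEM containing 10% FBS) following pintool addition of compound; emission at 590 nm with 540 nm excitation, referenced to Rose Bengal sodium.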

[14] = qHTS assay to test for compound auto fluorescence at 460 nm (blue) in HepG2 cell free culture (AID 720685)
Method in brief: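 Compound (23 nL) or DMSO pinned into cell-free MEM with 10% FBS; blue fluorescence read at 405/460 nm excitation/emission, expressed as auto-fluorescence equivalency to triamterene.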

[15] = qHTS assay to test for compound auto fluorescence at 535 nm (green) in HepG2 cell free culture (AID 720686)
[16] = qHTS assay to test for compound auto fluorescence at 460 nm (blue) in HepG2 cells (AID 720687)
Method in brief: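 Cells (2,000/well in MEM with 10% FBS) attached overnight at 37 C, then were exposed to compound or DMSO for 1 hr at 37 C, 5% CO2. Fluorescence read at Ex/Em 405/460 nm, expressed as triamterene-equivalent signal.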

[17] = target: Glucocorticoid receptor (Homo sapiens) (UniProt P04150); assay: qHTS assay to identify small molecule agonists of the glucocorticoid receptor (GR) signaling pathway (AID 720691; active = well fitted activation curve with a large enough effect in the signal ratio in the repeat runs, not every such curve was filed as active; the % refers to the signal ratio)
Method in brief: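 Agonist mode in a HeLa line carrying a GRE-controlled beta-lactamase reporter. Compounds act for 18 h at 37 C before a 2 h room-temperature FRET substrate step and fluorescence reading.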

[18] = target: Glucocorticoid receptor (Homo sapiens) (UniProt P04150); assay: qHTS assay to identify small molecule antagonists of the glucocorticoid receptor (GR) signaling pathway (AID 720692; active = well fitted inhibition curve with a large enough effect in the signal ratio in the repeat runs, not every such curve was filed as active; the % refers to the signal ratio)
Method in brief: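 Cells plated, rested 4 h at 37 C/5% CO2; compounds in DMSO pin-transferred; dexamethasone added to 5 nM final; 18 h at 37 C; B/G FRET substrate added, 2 h room temperature; fluorescence measured.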

[19] = qHTS assay for small molecule disruptors of the mitochondrial membrane potential (AID 720635); also: potency is read from the fitted curve at half-maximal effect
Method in brief: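 HepG2 cells (2,000/well) attached overnight at 37C, then took compound for 1 hr at 37C, 5% CO2. Mito-MPS dye was added for 30 min; fluorescence was read at 490/535 nm (monomers) and 540/590 nm (aggregates).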

[20] = qHTS assay to test for compound auto fluorescence at 535 nm (green) in HEK293 cell free culture (AID 720682)
Method in brief: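 Green-label autofluorescence (485 nm excitation, 535 nm emission) measured on compound added to cell-free culture medium (DMEM, 10% FBS). Output is expressed relative to fluorescein.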

Sequence of Glucocorticoid receptor (Homo sapiens) (P04150 whole entry, looked up): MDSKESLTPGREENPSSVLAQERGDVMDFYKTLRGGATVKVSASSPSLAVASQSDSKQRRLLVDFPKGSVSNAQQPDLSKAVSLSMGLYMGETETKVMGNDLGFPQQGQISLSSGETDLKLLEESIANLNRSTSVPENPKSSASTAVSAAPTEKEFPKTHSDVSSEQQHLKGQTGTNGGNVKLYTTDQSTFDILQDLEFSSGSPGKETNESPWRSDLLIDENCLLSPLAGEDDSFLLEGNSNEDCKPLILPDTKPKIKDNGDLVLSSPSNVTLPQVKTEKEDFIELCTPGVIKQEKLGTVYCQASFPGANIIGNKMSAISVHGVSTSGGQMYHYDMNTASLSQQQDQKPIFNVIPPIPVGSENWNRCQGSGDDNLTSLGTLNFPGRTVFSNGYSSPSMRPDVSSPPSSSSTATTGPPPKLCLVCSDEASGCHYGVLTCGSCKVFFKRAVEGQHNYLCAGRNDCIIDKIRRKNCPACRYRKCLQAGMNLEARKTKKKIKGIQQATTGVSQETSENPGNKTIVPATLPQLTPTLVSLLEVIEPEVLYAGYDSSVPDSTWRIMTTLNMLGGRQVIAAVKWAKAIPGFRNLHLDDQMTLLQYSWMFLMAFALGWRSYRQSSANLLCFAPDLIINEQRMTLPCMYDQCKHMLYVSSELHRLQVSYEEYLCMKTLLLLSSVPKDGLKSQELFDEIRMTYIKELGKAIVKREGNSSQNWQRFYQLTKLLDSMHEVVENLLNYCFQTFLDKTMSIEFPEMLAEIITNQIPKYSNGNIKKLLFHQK

Compound | Potency [1] | Potency [2] | Potency [3] | Potency [4] | outcome [5] | outcome [6] | outcome [7] | Potency [8] | outcome [9] | outcome [10] | Potency [11] | outcome [12] | outcome [13] | Potency [14] | outcome [15] | Potency [16] | Potency [17] | Potency [18] | Potency [19] | outcome [20]
CC[C@H]1OC(=O)[C@H](C)[C@@H](O[C@H]2C[C@@](C)(OC)[C@@H](O)[C@H](C)O2)[C@H](C)[C@@H](O[C@@H]2O[C@H](C)C[C@H](N(C)C)[C@H]2O)[C@](C)(O)C[C@@H](C)CN(C)[C@H](C)[C@@H](O)[C@]1(C)O | inactive | inactive | inactive | inactive | inactive | inactive | inactive | inactive | inactive | inactive | inactive | inactive | inactive | inactive | inactive | inactive | – | – | – | –
CN(C)CC/C=C1\c2ccccc2Sc2ccc(Cl)cc21 | 15 µM (active) | inactive | – | inactive | inactive | inactive | inactive | inactive | inactive | inactive | inactive | inactive | inactive | inactive | inactive | – | inactive | inactive | – | –
O=[N+]([O-])C1(Br)COCOC1 | inactive | inactive | inactive | – | – | inactive | inactive | inactive | inactive | inactive | inactive | inactive | inactive | inactive | inactive | inactive | – | – | 48.6 µM (active) | inactive
CCN(Cc1cccc(S(=O)(=O)O)c1)c1ccc(C(=C2C=CC(=[N+](CC)Cc3cccc(S(=O)(=O)O)c3)C=C2)c2ccccc2S(=O)(=O)[O-])cc1 | inactive | inactive | – | 15.4 µM (active) | – | inactive | inactive | inactive | inactive | inactive | inactive | inactive | inactive | inactive | inactive | inactive | – | – | – | –
Cc1cc(CCC(=O)OCCOCCOCCOC(=O)CCc2cc(C)c(O)c(C(C)(C)C)c2)cc(C(C)(C)C)c1O | inactive | inactive | inactive | inactive | – | inactive | inactive | inactive | inactive | inactive | inactive | inactive | inactive | inactive | inactive | inactive | inactive | – | 59.6 µM (active) | inactive
CCN(CC)c1ccc(C(=C2C=CC(=[N+](CC)CC)C=C2)c2ccc(S(=O)(=O)O)cc2S(=O)(=O)[O-])cc1 | inactive | inactive | 27.3 µM (active) | 27.3 µM (active) | – | inactive | inactive | inactive | inactive | inactive | inactive | inactive | inactive | inactive | inactive | inactive | inactive | inactive | – | –
CC(C)N(C)C | inactive | inactive | inactive | inactive | inactive | inactive | inactive | inactive | inactive | inactive | inactive | inactive | inactive | – | inactive | inactive | inactive | inactive | – | inactive
O=C1c2ccccc2C(=O)c2c(O)ccc(O)c21 | inactive | inactive | inactive | 54.5 µM (active) | inactive | inactive | inactive | inactive | inactive | inactive | inactive | – | inactive | – | inactive | inactive | inactive | – | – | inactive
